# Measured values taken from PubChem BioAssay (NCATS).
# The other results are listed elsewhere or left out. Inconclusive results are not listed. Unmarked numbers belong to inactive results. Active and inactive are the calls of the source. The call rests on the fitted dose curve.
# Biological target: Polyprotein P1234 (Chikungunya virus (strain S27-African prototype)) (UniProt Q8JUX6)
# Assay: Secondary cell base assay for inhibitors of NSP2Pro Chikungunya virus (CHIKV) (AID 1964100); further: nearly all actives have a fitted effect of over 70% in size
# Conditions: cell-based CHIKV nsP2 protease reporter assay; series mostly up to 51.1 µM; activity change, negative = inhibition: at the top concentration
# Text: PI: Natalia J. Martinez Ph.D.
# National Center for Advancing Translational Sciences (NCATS),
# National Institute of Health (NIH), Rockville, Maryland
# Chikungunya virus (CHIKV) is a mosquito-borne RNA virus that has emerged as one of the most important global arboviral threats in the last decade. Although the first CHIKV vaccine has recently been FDA approved for use in healthy adults at increased risk, to date, there are no available antiviral drugs for CHIKV infection. CHIKV nsP2 protease plays a crucial role in the processing of the viral polypeptide precursor to release enzymes required for viral replication, thus making it a promising drug target for antiviral discovery. Here, we established a high-throughput pipeline to identify small molecule inhibitors of nsP2 proteolytic activity. The pipeline is composed of a suite of 1,536-well in vitro assays to support quantitative high-throughput (qHTS) screening campaigns. Specifically, we developed a fluorescence resonance energy transfer (FRET)-based assay using a fluorogenic peptide substrate encompassing an endogenous cleavage site and purified recombinant protease domain (nsP2pro). Using this assay, we interrogated ~37,000 small molecules, including those in drug repurposing libraries as well as chemically diverse and medicinal chemistry-friendly compounds. Hits were selected for follow-up validation against full-length nsP2 and an additional peptide. FRET-based 1,536-well assays for papain, hepatitis C virus NS3-4A, and human furin proteases were implemented to characterize compound selectivity. […] Novel compounds were identified to be potential nsP2 inhibitors and molecular docking analyses were performed to explain the binding mode of selected hits. In vitro antiviral activity was evaluated for a subset of compounds using a high-throughput CHIKV infection assay. To our knowledge, the pipeline presented here is unprecedented for CHIKV antiviral discovery research.
# Described herein is the secondary cell-based assay using a reporter construct. Construct cloning was produced by gene synthesis (GeneScript). The Split Nluc reporter construct was cloned into the NheI/EcoRI sites of pcDNA3.1 (+). The Nterm HiBiT (86b) and Cterm LgBiT (11S) sequences of the Split Nluc reporter were separated by a flexible loop containing the nsp3/4 cleavage site ([…]) or a flexible loop without a cleavage site (12X GlySer). nsP2pro expression construct (amino acids 220-798, accession #MT933050) was cloned into the NheI/EcoRI sites of pcDNA3.1 (+) and contained a C-terminal Flag/6xHis tag. The gene synthesis of the Split Nluc reporter and West Nile Virus (WNV) NS2B/NS3 protease expression constructs was performed by Synbio Technologies. The Split Nluc reporter construct included the N-terminal HiBiT (86b) and C-terminal LgBiT (11S) sequences, separated by a loop containing the WNV NS2B/NS3 cleavage site ([…]). The WNV NS2B/NS3 protease expression construct (amino acids 1375-1693, accession #NC_009942) contained a C-terminal Flag/6xHis tag. Both constructs were cloned into the XbaI/AgeI sites of pcDNA3.4.
# PROTOCOL TABLE (as described by Inglese J, Shamu CE and Guy RK. 2007)
# SEQUENCE No. (e.g., 1, 2, 3, etc.); […] (e.g., Cells, Incubation, Reagent, etc.); VALUE; DESCRIPTION.
# 1a; Cell Transfection; Lipofectamine 2000.
# 1b; Cell; 4 uL; Aurora 1536-well, white, tissue culture plate.
# 2; Incubation; 4 hr; 37C, 5% CO2, 95% humidity.
# 3; Compound; 20 nL; Echo 650 Liquid Handler.
# 4; Incubation; overnight; 37C, 55 CO2, 95% humidity.
# 5; Reagent; 4 uL; Nano-Glo Luciferase assay system.
# 6; Centrifugation; 2 sec.
# 7; Detection; Luminescence; ViewLux plate reader (PerkinElmer).
# NOTES (numbers refer to sequence numbers above).
# 1a. […]
# On the % scale 0 is the no-effect control and ±100 the full control effect; potency means the concentration at half of the fitted maximal effect.
SMILES,"activity change, negative = inhibition",Potency
CCC(C)C(=O)OC1C(C)C2(O)C(C=C(CO)CC3(O)C(=O)C(C)=CC32)C2C(C)(C)C12OC(=O)C(C)C (centres undefined),273% [at 17.6 µM],
CCOc1ccc(NC(=O)c2c(NC(=O)Cc3ccccc3)sc3c2CCC(C)C3)cc1 (centres undefined),-16.6%,
C=CC(=O)c1ccc2ccccc2c1,-6.82%,
COC([CH2][Hg])CNC(=O)c1ccccc1OCC(=O)O (centres undefined),-12.4%,
CCc1ccccc1NC(=O)c1cnn(-c2ccc(F)cc2)c1C1CCNCC1,1.05%,
Cc1cc(C)cc(NC(=O)CSc2oc(-c3ccccc3)nc2S(=O)(=O)c2ccc(Cl)cc2)c1,167%,
Oc1ccc(OC2CCCCO2)cc1 (centres undefined),-6.43%,
CCOc1ccc(NC(=O)c2c(NC(=O)Cc3ccccc3)sc3c2CCCCC3)cc1,31.1%,
Cc1c(S(=O)(=O)O)oc2c1C(=O)C(=O)c1c-2ccc2c1CCCC2(C)C,-3.37%,
C[C@@H]1C[C@@H](O)[C@@]23CO[C@]2(CO)C[C@@H](O)CC3[C@@]12CC(c1ccoc1)OC2=O (some centres undefined),-7.47% [at 33.5 µM],
C[C@@H]1[C@H](O)[C@@H]2OC(=O)C3=C2[C@H](CCC3)[C@@]12C[C@@H](c1ccoc1)OC2=O,13.6% [at 33.5 µM],
CC1=C(/C=C/C(C)=C/C=C/C(C)=C/C=C/C=C(C)/C=C/C=C(C)/C=C/C2=C(C)CCCC2(C)C)C(C)(C)CCC1,-2.28%,
C[C@@H]1O[C@@H](O[C@@H]2[C@@H](O)[C@H](OCCc3ccc(O)c(O)c3)O[C@H](CO[C@@H]3O[C@H](CO)[C@@H](O)[C@H](O)[C@H]3O)[C@H]2OC(=O)/C=C/c2ccc(O)c(O)c2)[C@H](O)[C@H](O)[C@H]1O,6.92%,
Cn1nnnc1Sc1ncnc2n[nH]c(-c3cccc(S(C)(=O)=O)c3)c12,,11.2 µM (active)
CO[C@]1(NC(=O)CSC(F)F)C(=O)N2C(C(=O)O)=C(CSc3nnnn3CCO)CO[C@H]21,-3.23%,
C=Cc1c(C)c2cc3nc(cc4[nH]c(cc5nc(cc1[nH]2)C(C)=C5CCC(=O)O)c(CCC(=O)OC)c4C)[C@@]1(C)C3=CC=C(C(=O)OC)[C@H]1C(=O)OC,7.15%,
CCOc1ccc(N(Cc2ccccc2)C(=O)c2nc(S(C)(=O)=O)ncc2Cl)cc1,,2.31 µM (active)
Cc1ccc(N[S+](=O)([O-])c2cc3c(cc2N[C@@H](C)CO)NC(=O)CC3)cc1N[C@@H](C)CO,0.443%,
CC(=O)N[C@@H](C(=O)O[C@H]1CCC(C)(C)[C@@H]2CCC3=C(COC3=O)[C@@]12C)C(C)C,8.89% [at 33.5 µM],
